High-throughput results: PubChem, National Center for Advancing Translational Sciences (NCATS)
This is a sample that favours compounds with a hit; in the whole collection about 3.3% have one here.
Sm TGR block: blocks Schistosoma mansoni thioredoxin glutathione reductase | purified TGR, DTNB reduction, TNB absorbance 405 nm | AID 485364 | 360,000 compounds, 3% hits | Q962Y6 | Potency, µM (highest dose often 114 µM), for the others: at the highest dose activity change, negative = inhibition, actives largely listed as inhibitors; further: nearly all actives have a fitted effect of over 60% in size
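Kinetic colorimetric format: TGR-catalysed, NADPH-driven DTNB reduction monitored via TNB absorbance. Enzyme dispensed at 20 nM; compound exposure 15 min at room temperature before reaction start.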
AmpC detergent: AmpC beta-lactamase inhibition with detergent present; P00811; AmpC hydrolysis of nitrocefin, absorbance 480 nm, 0.01% Triton; Potency, µM (highest dose often 114 µM), without a hit: at the top dose activity change, negative = inhibition, most hits filed as inhibitors; 370,000 compounds, 0.041% hits;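 further: 0% = no-compound wells and -100% = no-enzyme wells; nearly all actives have a fitted effect of over 25% in size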
Target sequence (P00811 whole entry, looked up): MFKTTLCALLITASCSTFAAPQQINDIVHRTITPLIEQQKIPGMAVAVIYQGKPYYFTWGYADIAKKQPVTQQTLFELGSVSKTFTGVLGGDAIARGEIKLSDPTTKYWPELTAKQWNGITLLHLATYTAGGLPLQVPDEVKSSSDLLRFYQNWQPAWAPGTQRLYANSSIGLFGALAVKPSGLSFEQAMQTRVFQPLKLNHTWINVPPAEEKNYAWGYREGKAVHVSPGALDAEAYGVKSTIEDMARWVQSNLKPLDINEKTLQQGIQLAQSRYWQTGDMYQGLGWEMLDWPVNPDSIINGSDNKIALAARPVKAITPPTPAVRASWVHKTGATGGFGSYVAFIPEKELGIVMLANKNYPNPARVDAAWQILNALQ
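20 mM phosphate pH 7.0 + 0.01% (detergent screen) or 0.0001% Triton X-100; 5.3 nM AmpC reagent; cpd preinc 15 min RT; nitrocefin (800 uM stock) to start; A480 q20 s × 4 min; Activity was normalised to no-enzyme and no-compound control wells.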
AmpC inh no detg: AmpC beta-lactamase inhibition without detergent; 330,000 compounds, 0.52% hits; AmpC nitrocefin hydrolysis, absorbance 480 nm, 0.0001% Triton; P00811; Potency, µM (series often up to 57.1 µM), for the others: at the top dose activity change, negative = inhibition, usual class: inhibitors;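 further: plate controls were no compound for no effect and no enzyme for full effect; nearly all actives have a fitted effect of over 20% in size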
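AmpC (5.3 nM in the dispensed reagent) in 20 mM phosphate pH 7.0 with 0.01% (detergent screen) or 0.0001% Triton X-100 was preincubated with compounds for 15 min at room temperature. Nitrocefin was then added from an 800 uM solution, and hydrolysis was followed at 480 nm.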
* marks the source's active call; other numbers are inactive results. The call rests on the fitted dose curve; in most records, active means well fitted curve in the direction sought with a large enough effect; inconclusive means small, poorly fitted or top-dose-only effect, or another doubt; inactive means no such curve, though single readings can be large; an effect the other way counts as inactive or inconclusive. Unless noted, on the % scale 0 is the no-effect control and ±100 the full control effect; potency means the concentration at half of the fitted maximal effect.

O=C(O)c1cccc(NC2=C(Cl)C(=O)c3ccccc3C2=O)c1 was read as Sm TGR block 1.6µM*, AmpC detergent -14% and AmpC inh no detg -17%.
Screening COc1ccc(NC(=O)CSc2nnc(-c3ccccc3Cl)n2Cc2ccco2)c(OC)c1 returned Sm TGR block 35µM*, AmpC detergent 8% and AmpC inh no detg 41%.
`Cc1oc(-c2ccc(Cl)cc2)nc1CS(=O)CC(=O)NCCCN(C)C1CCCCC1` (configuration not stated) gave Sm TGR block 0% and AmpC detergent 1%.
For Cc1ccc(Cl)cc1NC(=S)NCc1cccn1C the results were Sm TGR block -14%, AmpC detergent -13% and AmpC inh no detg -31%.
For Cc1c(/C(O)=C2\C(=O)C(=O)N(CCCN(C)C)C2c2ccccc2)cnn1-c1ccccc1 (configuration not stated) the results were Sm TGR block 3%, AmpC detergent -14% and AmpC inh no detg -7%.
COc1ccc(NC(=O)/C(=C/c2cccnc2)NC(=O)c2cccs2)cc1 was read as Sm TGR block -7%, AmpC detergent inconclusive and AmpC inh no detg -22%.
Screening Cc1nc2ccc(S(=O)(=O)NCC(=O)NCCc3ccc(Cl)cc3)cc2s1 returned Sm TGR block -2%, AmpC detergent inconclusive and AmpC inh no detg 0%.
For COc1ccc(OC)c(N2Cc3ccccc3C2)c1 the results were Sm TGR block inconclusive, AmpC detergent -1% and AmpC inh no detg 8%.
For CCN(CC)c1ccc2c(c1)CCCN2 the results were Sm TGR block 5µM*, AmpC detergent -1% and AmpC inh no detg -16%.
For COC(=O)C(CC(=O)c1ccc(Br)cc1)n1nc(C)cc1C (configuration not stated) the results were Sm TGR block 3.5µM*, AmpC detergent 3% and AmpC inh no detg 65%.
For CCN1CCN(C(c2cccc(Cl)c2)c2c(O)cc(C)n(CCOC)c2=O)CC1 (configuration not stated) the results were Sm TGR block 5.6µM* and AmpC detergent 1%.
COc1ccccc1N1CCN(CC(=O)c2c[nH]c3ccccc23)CC1 was read as Sm TGR block -19%, AmpC detergent -6% and AmpC inh no detg -6%.
For CC(C)N1CCc2c(sc(NC(=O)CCS(=O)(=O)c3ccccc3)c2C#N)C1 the results were Sm TGR block 14µM*, AmpC detergent -12% and AmpC inh no detg -10%.
For NS(=O)(=O)c1ccc(Sc2ccc3ccccc3c2)nc1 the results were Sm TGR block -8%, AmpC detergent -9% and AmpC inh no detg -29%.
For CCn1nc(C)cc1C(=O)Sc1cccc(Cl)c1 the results were Sm TGR block 6.3µM*, AmpC detergent -5% and AmpC inh no detg 2%.
`CCCc1cc(=O)[nH]c(SCc2cc(=O)oc3cc(C)c(C(C)C)cc23)n1` gave Sm TGR block -9%, AmpC detergent -14% and AmpC inh no detg -22%.
For CC1(C)CC(=O)C(N=Nc2cccc([N+](=O)[O-])c2)=C(O)C1 the results were Sm TGR block inconclusive, AmpC detergent -3% and AmpC inh no detg -1%.
`Cc1cc(C)cc(NC(=O)N2CCN3CCCCC3C2)c1` (configuration not stated) gave Sm TGR block 5% and AmpC detergent 24%.
For COc1ccc(NC(=O)c2cccc(Oc3ccc([N+](=O)[O-])cc3Cl)c2)cc1 the results were Sm TGR block 0%, AmpC detergent inconclusive and AmpC inh no detg 2.5µM*.
For O=c1cc(CS(=O)(=O)c2ccccc2)nc(-c2ccncc2)[nH]1 the results were Sm TGR block -1%, AmpC detergent inconclusive and AmpC inh no detg -16%.
COC(=O)c1nn2c(C(F)(F)F)cc(-c3ccc(Br)o3)nc2c1Br was read as Sm TGR block 45µM*, AmpC detergent inconclusive and AmpC inh no detg -27%.
O=C1NC(=O)C(Cc2c[nH]c3ccccc23)N1 (configuration not stated) was read as Sm TGR block 0%, AmpC detergent inconclusive and AmpC inh no detg 25%.
`O=C(Nc1ccc(C(=O)N2CCCC(CO)C2)cc1)c1ccc(Br)o1` (configuration not stated) gave AmpC inh no detg -10%.
Screening COc1ccc(-n2c(CC3C(=O)Nc4ccc(C)cc43)nc3ccccc3c2=O)cc1 (configuration not stated) returned Sm TGR block -2% and AmpC detergent 17%.
`FC(F)(F)c1ccc(Cl)c(-n2c(-c3ccco3)n[nH]c2=S)c1` gave Sm TGR block -1%, AmpC detergent 0% and AmpC inh no detg -15%.
